Drawing on PubChem BioAssay (NCI), this text covers growth for 13 molecules.

This is part of a sample that, as a whole, favours compounds with a hit. Of some 83,000 tested, about 20% had one in any assay.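 Cell lines were cultured in 96-well plates, exposed to a single compound concentration, and assessed for percent growth 48 hours later.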 Values without a mark were called inactive. Active and inactive are the calls of the source. The calls were made as follows: active = growth percent below 10; inactive = the rest.

Test systems include HCT-15 colon; HT29 colon; SNB-75 CNS; SNB-19 CNS; U251 CNS; PC-3 prostate; SK-MEL-5 melanoma; UACC-62 melanoma; LOX IMVI melanoma; SK-MEL-28 melanoma.
Assay in all cases: NCI-60 one-dose screen, 48 h (100 = growth as untreated, 0 = no growth, -100 = all killed)
Common to all, as to details: 10 µM unless noted

`COc1cc(-c2csc(NC(=O)Nc3cc(Cl)cc(Cl)c3)n2)cc(OC)c1OC`: the growth is 14.5% with HCT-15 colon; 21.9% in the test on HT29 colon; -29.2% (active) in the test with SNB-75 CNS; 9% (active) with SNB-19 CNS; -80.1% (active) with U251 CNS; 10.7% in the test with PC-3 prostate. The growth with SK-MEL-5 melanoma was 54.5%; with UACC-62 melanoma, -62.2% (active); with LOX IMVI melanoma it was 6.77% (active); in the test on SK-MEL-28 melanoma, 30.6%.

On to `CC(C)C1=C[C@@]23CC[C@H]4[C@](C)(COCCC#N)CCC[C@]4(C)[C@H]2C[C@@H]1[C@@H]1[C@H]3[C@@H](OCCC#N)CC[C@@H]1OCCC#N`, for which the growth with HCT-15 colon is 22.8%; in the test on HT29 colon it was 12.1%; with SNB-75 CNS it was 80.3%; in the test with SNB-19 CNS, 50.3%; in the test with U251 CNS, 29.1%; in the test with PC-3 prostate, 9.6% (active). In addition, the growth with SK-MEL-5 melanoma is 39.1%; in the test with UACC-62 melanoma, 45.3%; with LOX IMVI melanoma, 40.1%; in the test on SK-MEL-28 melanoma it was 48.7%.

As to `Cc1c(Cl)cccc1NC(=O)c1sc2nc3c(cc2c1N)CN(Cc1ccccc1)CC3`, the growth in the test on HCT-15 colon is 33.6%; in the test on HT29 colon, 8.14% (active); in the test with SNB-75 CNS, 41.9%; in the test on SNB-19 CNS, 38.4%; in the test on U251 CNS, 31.9%; with PC-3 prostate it was 43.1%. Also, the growth in the test with SK-MEL-5 melanoma is 49.1%; in the test with UACC-62 melanoma it was 40.2%; in the test on LOX IMVI melanoma, 40.4%; with SK-MEL-28 melanoma, 71.1%.

With `CCOC(=O)NC(Cc1ccccc1)c1ccccc1` (stereo not given), the growth was 106% in the test with HCT-15 colon; 97.5% in the test with HT29 colon; 100% with SNB-75 CNS; 104% with SNB-19 CNS; 99.9% in the test with U251 CNS; 94.7% with PC-3 prostate. In addition, the growth in the test on SK-MEL-5 melanoma was 104%; with UACC-62 melanoma it was 97.5%; in the test with LOX IMVI melanoma, 94.9%; with SK-MEL-28 melanoma, 115%.

Regarding `COC(=O)/C=C1\SC(=Nc2ccc(F)cc2)N(CCc2c[nH]c3ccccc23)C1=O`, the growth in the test with HCT-15 colon was 98.3%; with HT29 colon, 66.3%; with SNB-75 CNS it was 108%; in the test on SNB-19 CNS it was 103%; in the test with U251 CNS it was 98.2%; in the test with PC-3 prostate, 87.9%. The growth is 99.5% in the test on SK-MEL-5 melanoma, 82.6% in the test on UACC-62 melanoma, 90% in the test with LOX IMVI melanoma and 112% in the test on SK-MEL-28 melanoma.

For the molecule `COc1cc2nc3c(=O)n(-c4ccc(C#N)cc4)cnn3c(=O)c2cc1OC`, the growth was 100% in the test with HCT-15 colon; 100% in the test with HT29 colon; 73.9% with SNB-75 CNS; 97.7% in the test on SNB-19 CNS; 102% in the test with U251 CNS; 98.3% in the test on PC-3 prostate. Also, the growth was 96.1% in the test with SK-MEL-5 melanoma, 95.1% in the test with UACC-62 melanoma, 95.4% with LOX IMVI melanoma and 99.8% with SK-MEL-28 melanoma.

Turning to `N#CC1C(c2ccc(Cl)cc2)=Nc2c(c(-c3ccccc3)nn2-c2ccccc2)C12C(=O)Nc1ccc(Cl)cc12` (stereo not given), the growth was 20.5% in the test with HCT-15 colon; 22.5% in the test with HT29 colon; 45.8% in the test on SNB-75 CNS; 24.1% with SNB-19 CNS; 18.6% in the test on U251 CNS; 11.8% with PC-3 prostate. Besides, the growth is 46.5% in the test with SK-MEL-5 melanoma, 48.2% with UACC-62 melanoma, 43.9% in the test on LOX IMVI melanoma and 52% with SK-MEL-28 melanoma.

On to `CCOC(=O)C1CCN(S(=O)(=O)/N=C2/NC(=O)NC2=C(Cl)Cl)CC1`, for which the growth is -72.6% (active) in the test on HCT-15 colon; -61.6% (active) in the test with HT29 colon; 55.5% in the test on SNB-75 CNS; 16.8% in the test with SNB-19 CNS; -86.7% (active) in the test with U251 CNS; 17.7% with PC-3 prostate. The growth with SK-MEL-5 melanoma was 14.1%; in the test with UACC-62 melanoma it was -30.6% (active); in the test with LOX IMVI melanoma, -65% (active); in the test on SK-MEL-28 melanoma, -8.67% (active).

`C=C1C(=O)O[C@H]2[C@H]1CC/C(COC(=O)CCCCCCCCC(=O)OC/C1=C/CC[C@@]3(C)O[C@H]3[C@H]3OC(=O)C(=C)[C@@H]3CC1)=C\CC[C@@]1(C)O[C@@H]21`: the growth with HCT-15 colon is -31.6% (active); in the test on HT29 colon it was -27.5% (active); in the test with SNB-75 CNS, 58.4%; in the test on SNB-19 CNS, 43.8%; in the test on U251 CNS it was 12.1%; in the test on PC-3 prostate, -6.62% (active). Also, the growth was -32.6% (active) with SK-MEL-5 melanoma, -18.8% (active) with UACC-62 melanoma, -84.7% (active) in the test with LOX IMVI melanoma and -12.8% (active) in the test on SK-MEL-28 melanoma.

For `Cc1cnc(-c2ccc(-c3ccc(NC(=O)Nc4c(F)cc(F)cc4F)cc3F)c3c2C(=O)NC3)[nH]1`, the growth is 49.4% in the test on HCT-15 colon; 27% with HT29 colon; 17.3% in the test on SNB-75 CNS; 41.9% in the test on SNB-19 CNS; 8.19% (active) in the test with U251 CNS; 39.7% in the test with PC-3 prostate. Besides, the growth with SK-MEL-5 melanoma is 38.5%; in the test with UACC-62 melanoma, 0.806% (active); with LOX IMVI melanoma, 32.9%; in the test on SK-MEL-28 melanoma, 39.1%.

`C=C1C(=O)O[C@H]2[C@H]1CC/C(COC(=O)c1c[nH]c3ccccc13)=C\CC[C@@]1(C)O[C@@H]21`: the growth was -69.5% (active) in the test with HCT-15 colon; -59.8% (active) in the test on HT29 colon; -2.2% (active) in the test on SNB-75 CNS; -40.3% (active) in the test with SNB-19 CNS; -81.2% (active) with U251 CNS; -52.1% (active) in the test with PC-3 prostate. Moreover, the growth in the test on SK-MEL-5 melanoma is -98.2% (active); with UACC-62 melanoma it was -69.1% (active); with LOX IMVI melanoma it was -94.8% (active); in the test with SK-MEL-28 melanoma, -63.8% (active).

Regarding `Cc1cc(Nc2nc(SCc3ccc(C(=O)Nc4ccc(F)cc4N)cc3)nn3cccc23)n[nH]1`, the growth with HCT-15 colon is 22.6%; with HT29 colon, 4.22% (active); in the test with SNB-75 CNS, 29.2%; in the test on SNB-19 CNS it was 43.8%; in the test on U251 CNS, 25%; in the test with PC-3 prostate it was 28%. For the same molecule, the growth in the test on SK-MEL-5 melanoma is 7.54% (active); in the test with UACC-62 melanoma it was 24.2%; in the test with LOX IMVI melanoma, 30.1%; in the test on SK-MEL-28 melanoma, 68.7%.

As for `CCOC(=O)c1c(C)nc2c(c1N)/C(=C/c1ccc[nH]1)C(=O)N2Cc1ccc(C(F)(F)F)cc1`, the growth with HCT-15 colon is 68.8%; in the test with HT29 colon, 70%; in the test with SNB-75 CNS, 25.3%; in the test on SNB-19 CNS it was 36.3%; with U251 CNS it was 25.2%; in the test on PC-3 prostate it was 52.1%. Besides, the growth was 82.2% in the test with SK-MEL-5 melanoma, 81.8% in the test on UACC-62 melanoma, 56.7% with LOX IMVI melanoma and 89.6% in the test on SK-MEL-28 melanoma.
